According to PubChem BioAssay (NCATS):
Records with an inconclusive call do not appear. A number with no mark means an inactive call. Calls of active or inactive are those of the source. The call rests on the fitted dose curve; in most records, active means well fitted cell-killing curve with a large enough effect; inconclusive means small, poorly fitted or top-dose-only effect, or effect the other way; inactive means no such curve, though single readings can be large or run the other way.

test: Quantitative High-Throughput drug screen in 47 multiple myeloma cell lines against the NCATS MIPE library collection: KMS34_JCRB cell viability assay (AID 1918985); conditions: KMS34 myeloma viability, CellTiter-Glo ATP luminescence, 48 h; series mostly up to 45.8 µM; viability, percent of control: at the top concentration; further: nearly all actives have a fitted effect of over 40% in size
In short: (§1)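 500 cells/well per myeloma line exposed to pinned MIPE 4.0 compounds for 48 h at 37 °C, 5% CO2. Viability read as ATP by CellTiter-Glo luminescence, normalised to DMSO-only (100%) and media-only (0%) wells.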
Potency means the concentration at half of the fitted maximal effect.

SMILES | Potency | viability, percent of control
CO[C@@]12[C@H](COC(N)=O)C3=C(C(=O)C(C)=C(N)C3=O)N1C[C@@H]1N[C@@H]12 | 26.4 µM (active) | 
CCN1CCCC1CNC(=O)c1cc(S(N)(=O)=O)ccc1OC (stereo unspecified) |  | 114%
Nc1ccc(S(=O)(=O)Nc2ccccn2)cc1 |  | 127%
O=NN(CCCl)C(=O)NC1CCCCC1 |  | 92.5%
Nc1nc(=S)c2[nH]cnc2[nH]1 | 2.96 µM (active) | 
C[C@@H]1CN(c2c(F)c(N)c3c(=O)c(C(=O)O)cn(C4CC4)c3c2F)C[C@H](C)N1 |  | 75.3% [at 23.2 µM]
CCc1cc(C(N)=S)ccn1 |  | 128%
CN(C)c1ccc(C(=C2C=CC(=[N+](C)C)C=C2)c2ccc(N(C)C)cc2)cc1 | 0.105 µM (active) | 
CCC(=O)O[C@]1(C(=O)SCF)[C@H](C)C[C@H]2[C@@H]3C[C@H](F)C4=CC(=O)C=C[C@]4(C)[C@@]3(F)[C@@H](O)C[C@@]21C |  | 79.4%
NC(=O)c1cccc(N)c1 |  | 101%
COC(=O)Nc1nc2ccc(C(=O)c3ccccc3)cc2[nH]1 | 0.935 µM (active) | 
CN(CCOc1ccc(CC2SC(=O)NC2=O)cc1)c1ccccn1 (stereo unspecified) |  | 114%
CC(C)(C)NC(=O)[C@H]1CC[C@H]2[C@@H]3CC[C@H]4NC(=O)C=C[C@]4(C)[C@H]3CC[C@]12C |  | 92.3%
Cc1nnc(NS(=O)(=O)c2ccc(N)cc2)s1 | 18.7 µM (active) | 
S=P(N1CC1)(N1CC1)N1CC1 | 0.0012 µM (active) | 
CC(=O)CC(c1ccccc1)c1c(O)c2ccccc2oc1=O (stereo unspecified) |  | 112%

test: Quantitative High-Throughput drug screen in 47 multiple myeloma cell lines against the NCATS MIPE library collection: OCIMY7_PLB cell viability assay (AID 1918987); conditions: OCI-MY7 myeloma viability, CellTiter-Glo ATP, 48 h; series mostly up to 45.8 µM; viability (% of DMSO): at the top concentration; further: nearly all actives have a fitted effect of over 65% in size
In short: as §1

SMILES | Potency | viability (% of DMSO) [%]
CCC(=O)O[C@]1(C(=O)SCF)[C@H](C)C[C@H]2[C@@H]3C[C@H](F)C4=CC(=O)C=C[C@]4(C)[C@@]3(F)[C@@H](O)C[C@@]21C | 5.26 µM (active) | 
CC(C)(C)NC(=O)[C@H]1CC[C@H]2[C@@H]3CC[C@H]4NC(=O)C=C[C@]4(C)[C@H]3CC[C@]12C | 0.332 µM (active) | 
CC(=O)CC(c1ccccc1)c1c(O)c2ccccc2oc1=O (stereo unspecified) |  | 204

test: Quantitative High-Throughput drug screen in 47 multiple myeloma cell lines against the NCATS MIPE library collection: OCIMY5_PLB cell viability assay (AID 1918988); conditions: OCI-MY5 myeloma viability, ATP luminescence, 48 h; series mostly up to 45.8 µM; viability, % of control: at the top concentration; further: nearly all actives have a fitted effect of over 65% in size;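 on viability, % of control: 100% = DMSO-treated wells and 0% = wells with media alone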
In short: as §1

SMILES | Potency | viability, % of control [%]
CCOC(=O)[C@H](CCc1ccccc1)N[C@H]1CCc2ccccc2N(CC(=O)O)C1=O | 23.5 µM (active) | 
CC(C)Cn1cnc2c(N)nc3ccccc3c21 | 16.6 µM (active) | 
CO[C@@]12[C@H](COC(N)=O)C3=C(C(=O)C(C)=C(N)C3=O)N1C[C@@H]1N[C@@H]12 | 26.4 µM (active) | 
Nc1nc(=S)c2[nH]cnc2[nH]1 | 3.72 µM (active) | 
COc1ccc(C(=O)CC(=O)c2ccc(C(C)(C)C)cc2)cc1 | 2.64 µM (active) | 
CN(C)c1ccc(C(=C2C=CC(=[N+](C)C)C=C2)c2ccc(N(C)C)cc2)cc1 | 0.0743 µM (active) | 
CCC(=O)O[C@]1(C(=O)SCF)[C@H](C)C[C@H]2[C@@H]3C[C@H](F)C4=CC(=O)C=C[C@]4(C)[C@@]3(F)[C@@H](O)C[C@@]21C | 23.5 µM (active) | 
NC(=O)c1cccc(N)c1 |  | 204
O=P(O)(O)C(O)(Cc1cccnc1)P(=O)(O)O |  | 141
CCN(CC)CCn1c(=O)c(Cc2ccc(OC)cc2)nc2ccccc21 |  | 120
COc1ccc2cc3[n+](cc2c1OC)CCc1cc2c(cc1-3)OCO2 | 14.8 µM (active) | 
COC(=O)Nc1nc2ccc(C(=O)c3ccccc3)cc2[nH]1 | 0.418 µM (active) | 
CN(CCOc1ccc(CC2SC(=O)NC2=O)cc1)c1ccccn1 (stereo unspecified) | 1.05 µM (active) | 
CC(C)(C)C(=O)OCOP(=O)(COCCn1cnc2c(N)ncnc21)OCOC(=O)C(C)(C)C | 1.87 µM (active) | 
CC(C)(C)NC(=O)[C@H]1CC[C@H]2[C@@H]3CC[C@H]4NC(=O)C=C[C@]4(C)[C@H]3CC[C@]12C | 0.59 µM (active) | 
C1CCC(C(CC2CCCCN2)C2CCCCC2)CC1 (stereo unspecified) | 9.35 µM (active) | 
CC[C@H](NC(C)C)[C@H](O)c1ccc(O)c2[nH]c(=O)ccc12 | 0.0833 µM (active) | 
COc1nc(N)nc2c1ncn2[C@@H]1O[C@H](CO)[C@@H](O)[C@@H]1O |  | 165
S=P(N1CC1)(N1CC1)N1CC1 |  | 199
Cc1ccnc2c1NC(=O)c1cccnc1N2C1CC1 |  | 156
CCCCOc1ccc(CC(=O)NO)cc1 | 9.35 µM (active) | 
CCCCc1oc2ccc(NS(C)(=O)=O)cc2c1C(=O)c1ccc(OCCCN(CCCC)CCCC)cc1 | 4.69 µM (active) | 
CNS(=O)(=O)CCc1ccc2[nH]cc(C3CCN(C)CC3)c2c1 | 1.18 µM (active) | 

test: Quantitative High-Throughput drug screen in 47 multiple myeloma cell lines against the NCATS MIPE library collection: OPM1_PLB cell viability assay (AID 1918989); conditions: CellTiter-Glo, 48 h; series mostly up to 45.8 µM; viability (% of control): at the top concentration; further: nearly all actives have a fitted effect of over 40% in size
In short: as §1

SMILES | Potency | viability (% of control)
CCOC(=O)[C@H](CCc1ccccc1)N[C@H]1CCc2ccccc2N(CC(=O)O)C1=O | 16.6 µM (active) | 
COc1cc(NS(=O)(=O)c2ccc(N)cc2)nc(OC)n1 |  | 145%
CO[C@@]12[C@H](COC(N)=O)C3=C(C(=O)C(C)=C(N)C3=O)N1C[C@@H]1N[C@@H]12 | 26.4 µM (active) | 
CCN1CCCC1CNC(=O)c1cc(S(N)(=O)=O)ccc1OC (stereo unspecified) |  | 121%
Nc1ccc(S(=O)(=O)Nc2ccccn2)cc1 |  | 125%
O=NN(CCCl)C(=O)NC1CCCCC1 |  | 124%
Nc1nc(=S)c2[nH]cnc2[nH]1 | 1.18 µM (active) | 
C[C@@H]1CN(c2c(F)c(N)c3c(=O)c(C(=O)O)cn(C4CC4)c3c2F)C[C@H](C)N1 |  | 157% [at 23.2 µM]
CCc1cc(C(N)=S)ccn1 |  | 120%
COc1ccc(C(=O)CC(=O)c2ccc(C(C)(C)C)cc2)cc1 | 7.43 µM (active) | 
CN(C)c1ccc(C(=C2C=CC(=[N+](C)C)C=C2)c2ccc(N(C)C)cc2)cc1 | 0.0118 µM (active) | 
CCC(=O)O[C@]1(C(=O)SCF)[C@H](C)C[C@H]2[C@@H]3C[C@H](F)C4=CC(=O)C=C[C@]4(C)[C@@]3(F)[C@@H](O)C[C@@]21C |  | 129%
NC(=O)c1cccc(N)c1 |  | 122%
O=P(O)(O)C(O)(Cc1cccnc1)P(=O)(O)O |  | 139%
CCN(CC)CCn1c(=O)c(Cc2ccc(OC)cc2)nc2ccccc21 |  | 127%
COc1ccc2cc3[n+](cc2c1OC)CCc1cc2c(cc1-3)OCO2 | 18.7 µM (active) | 
COC(=O)Nc1nc2ccc(C(=O)c3ccccc3)cc2[nH]1 | 1.66 µM (active) | 

SMILES | Potency | viability (% of control)
CN(CCOc1ccc(CC2SC(=O)NC2=O)cc1)c1ccccn1 (stereo unspecified) |  | 127%
CN(Cc1cc(Br)cc(Br)c1N)C1CCCCC1 |  | 135%
CC(C)(C)C(=O)OCOP(=O)(COCCn1cnc2c(N)ncnc21)OCOC(=O)C(C)(C)C | 6.62 µM (active) | 
Nc1[nH]c(=O)ncc1F |  | 126%
CC(C)(C)NC(=O)[C@H]1CC[C@H]2[C@@H]3CC[C@H]4NC(=O)C=C[C@]4(C)[C@H]3CC[C@]12C | 2.64 µM (active) | 
NNC(=O)c1ccncc1 |  | 115%
C1CCC(C(CC2CCCCN2)C2CCCCC2)CC1 (stereo unspecified) | 10.5 µM (active) | 
CC[C@H](NC(C)C)[C@H](O)c1ccc(O)c2[nH]c(=O)ccc12 |  | 157%
Cc1nnc(NS(=O)(=O)c2ccc(N)cc2)s1 | 14.8 µM (active) | 
COc1nc(N)nc2c1ncn2[C@@H]1O[C@H](CO)[C@@H](O)[C@@H]1O |  | 141%
CN1CCN(c2c(F)cc3c(=O)c(C(=O)O)cn(CCF)c3c2F)CC1 |  | 115%
S=P(N1CC1)(N1CC1)N1CC1 |  | 152%
Cc1ccnc2c1NC(=O)c1cccnc1N2C1CC1 |  | 154%
CCCCOc1ccc(CC(=O)NO)cc1 | 14.8 µM (active) | 
CCCCc1oc2ccc(NS(C)(=O)=O)cc2c1C(=O)c1ccc(OCCCN(CCCC)CCCC)cc1 | 13.2 µM (active) | 
CC(=O)CC(c1ccccc1)c1c(O)c2ccccc2oc1=O (stereo unspecified) |  | 141%
CNS(=O)(=O)CCc1ccc2[nH]cc(C3CCN(C)CC3)c2c1 | 5.26 µM (active) | 
